The record followed here is PubChem BioAssay AID651832 (Vanderbilt Specialized Chemistry Center, 2012).

This assay in a line: binding inhibition across receptor and channel panel – biochemical, Eurofins PanLabs, competition binding, selectivity assay for M5 PAM project, profiling panel (AID 651832). Conditions: at 10 µM, stronger effect = higher value; for inhibition: Eurofins PanLabs radioligand binding panel.

The inhibition is the change of the read-out against control, counted positive when it falls. Turning to `O=C1C(=O)N(CCOc2ccccc2)c2ccc(OC(F)(F)F)cc21`, the inhibition of radioligand binding, muscarinic M1 worked out at 22%. Also, the inhibition (measured here: adenosine A3 binding) worked out at 57%. For the same molecule, the inhibition (measured here: adrenergic alpha1A binding) came to 71%. The inhibition (measured here: adrenergic alpha1B binding) was found to be 66%. In addition, the inhibition (measured here: cannabinoid CB1 binding) came out at 72%. For the same molecule, the inhibition (measured here: dopamine D1 binding) was 73%. Where the note is “measured here: dopamine D3 binding”, the inhibition worked out at 59%. Moreover, the inhibition (measured here: glucocorticoid receptor binding) amounted to 88%. The inhibition (measured here: hERG binding) stood at 21%. Also, the inhibition (measured here: histamine H2 binding) is 95%. Also, the inhibition (measured here: mu opioid binding) was 78%. The inhibition (measured here: muscarinic M2 binding) was -2%. The inhibition (measured here: norepinephrine transporter binding) was 77%.
